# Reference: paper PMC5540273 (PLoS ONE, 2017)
# System: CAMKK2
# Conditions: concentration: 1 μM, replicates: in singlicate; n = 1
# 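Note: KINOMEscan kinase panel screen.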
row,Structure (SMILES),%Inh [%]
1,Cc1nnc(-c2ccc3occ(-c4ccc(S(C)=O)cc4)c3c2)[nH]1 (stereo not drawn),14
2,Cc1cccc(-c2cc(Nc3ccncc3)c3ccccc3n2)n1 [GSK223675],20
3,Cc1csc(-c2nc(Nc3ccncc3)c3ccccc3n2)n1 [GW869640],23
4,Cn1ccc2ncnc(Oc3cccc(C(=O)Nc4ccccc4)c3)c21,0
5,O=C(Nc1n[nH]c2cc(-c3cccc(F)c3F)ccc12)C1CC1 [SB-733894],13
6,Cc1cc(-c2ccc3c(c2)CC[C@@H](N[C@@H](C)c2ccccc2)C3)cnc1N.Cl [GW412617],23
7,Cc1ccc(NC(=O)Nc2cccc(Cl)c2)cc1-c1ccc(C(=O)Nc2ccncc2)cc1 [GSK1398468],25
8,CN(C)CCN(C)C(=O)c1cc(-c2ccncc2)c(-c2ccc(Cl)c(O)c2)o1.Cl.Cl [SB-710397],0
9,O=C(Nc1n[nH]c2nc(-c3nccs3)c(Br)cc12)C1CC1 [SB-742251],0
10,Cc1cccc(-c2nc(C)cc(Nc3ccncc3)n2)n1 [GSK257997],12
11,Cc1cccc(-c2nc(Nc3cccc(C(N)=O)c3)c3ccccc3n2)n1 [GW876019],0
12,COc1cc2ncnc(Nc3ccc4nc(-c5ccccc5)[nH]c4c3)c2cc1OC.Cl [GW282450],13
13,CN1C(=O)C(Nc2ccc(Cl)c(C(=O)O)c2)=C(c2ccc(Cl)cc2)C1=O [SB-404290],0
14,Cc1cccc(-c2nc(Nc3ccncc3)c3ccccc3n2)n1 [GW855857],7
15,CCn1c(-c2cccnc2O)nc2cnccc21 [SB-736715],0
16,COc1ccccc1-c1ccc2c(NC(=O)C3CC3)n[nH]c2n1 [SB-711239],0
17,CS(=O)(=O)c1ccc(-c2nc3n(c2-c2ccncc2)CCC3)cc1 [SKF-105942],0
18,CC(C)(C)c1ccc(C(=O)Nc2cn3cc(-c4cccnc4)ccc3n2)cc1,18
19,Cc1c(Cn2ccn3c(=O)cc(N4CCOCC4)nc23)cccc1C(F)(F)F [GSK2289044],18
20,O=C(O)COc1ncnc2cc(-c3ccc4[nH]ncc4c3)sc12,24

# System: CASK
# Conditions: concentration: 1 μM, replicates: in singlicate; n = 1
row,Structure (SMILES),%Inh [%]
1,Nc1nc(-c2nccs2)c(-c2ccnc3ccccc23)s1 [GW693542],0
2,CC1=C(C(=O)Nc2cc3cn[nH]c3cc2F)C(c2ccc(C(F)(F)F)cc2)CC(=O)N1 (stereo not drawn) [GSK429286],43
3,Cc1cccc(-c2nc(Nc3ccc4[nH]ncc4c3)c3ccccc3n2)n1 [GW857175],45
4,Cc1cc(NCC(c2ccccc2)c2ccccc2)nc(NCc2ccc(C(F)(F)F)cc2)n1 [GW497681],0
5,COC(=O)c1c(-c2ccccc2)c2cc(OC)ccc2c(=O)n1Cc1ccccc1,0
6,Cn1ccc2ncnc(Oc3ccc(Nc4nc5ccccc5[nH]4)cc3)c21,0
7,COc1cc(Nc2nccc(N3CCC(NC(=O)Nc4cc(C)ccc4C)C3)n2)cc(OC)c1OC (stereo not drawn) [GSK1379762],42
8,O=C(Nc1ccccc1)Nc1cccc(Oc2ccc3nccn3n2)c1,16
9,Cl.O=C(Nc1cccc(-c2nn3ncccc3c2-c2ccnc(Nc3cccnc3)n2)c1)c1c(F)cccc1F [GSK312879],22
10,CCn1c(-c2ccccn2)nc2cnccc21 [SB-736398],2
11,CC(C)(C)c1ccc(C(=O)Nc2cn3cc(Cl)ccc3n2)cc1,18
12,Cl.NC(=O)c1cccc(Nc2nccc(Nc3ccc(Oc4cccc(Cl)c4)c(Cl)c3)n2)c1 [GW659008],7
13,Cc1ccccc1-n1cnc2c(N)ncnc21 [SKF-97510],0
14,COc1ccc2nc(-c3cccc(C)n3)nc(Nc3ccncc3)c2c1 [GSK204919],23
15,Cc1nnc(-c2ccc3occ(-c4ccc(S(C)=O)cc4)c3c2)[nH]1 (stereo not drawn),0
16,Cc1cccc(-c2cc(Nc3ccncc3)c3ccccc3n2)n1 [GSK223675],0
17,Cc1csc(-c2nc(Nc3ccncc3)c3ccccc3n2)n1 [GW869640],26

row,Structure (SMILES),%Inh [%]
1,Cn1ccc2ncnc(Oc3cccc(C(=O)Nc4ccccc4)c3)c21,5
2,O=C(Nc1n[nH]c2cc(-c3cccc(F)c3F)ccc12)C1CC1 [SB-733894],30
3,Cc1cc(-c2ccc3c(c2)CC[C@@H](N[C@@H](C)c2ccccc2)C3)cnc1N.Cl [GW412617],0
4,Cc1ccc(NC(=O)Nc2cccc(Cl)c2)cc1-c1ccc(C(=O)Nc2ccncc2)cc1 [GSK1398468],5
5,CN(C)CCN(C)C(=O)c1cc(-c2ccncc2)c(-c2ccc(Cl)c(O)c2)o1.Cl.Cl [SB-710397],29
6,O=C(Nc1n[nH]c2nc(-c3nccs3)c(Br)cc12)C1CC1 [SB-742251],42
7,Cc1cccc(-c2nc(C)cc(Nc3ccncc3)n2)n1 [GSK257997],19
8,Cc1cccc(-c2nc(Nc3cccc(C(N)=O)c3)c3ccccc3n2)n1 [GW876019],30
9,COc1cc2ncnc(Nc3ccc4nc(-c5ccccc5)[nH]c4c3)c2cc1OC.Cl [GW282450],25
10,CN1C(=O)C(Nc2ccc(Cl)c(C(=O)O)c2)=C(c2ccc(Cl)cc2)C1=O [SB-404290],3
11,Cc1cccc(-c2nc(Nc3ccncc3)c3ccccc3n2)n1 [GW855857],0
12,CCn1c(-c2cccnc2O)nc2cnccc21 [SB-736715],0
13,COc1ccccc1-c1ccc2c(NC(=O)C3CC3)n[nH]c2n1 [SB-711239],8
14,CS(=O)(=O)c1ccc(-c2nc3n(c2-c2ccncc2)CCC3)cc1 [SKF-105942],26
15,CC(C)(C)c1ccc(C(=O)Nc2cn3cc(-c4cccnc4)ccc3n2)cc1,0
16,Cc1c(Cn2ccn3c(=O)cc(N4CCOCC4)nc23)cccc1C(F)(F)F [GSK2289044],14
17,O=C(O)COc1ncnc2cc(-c3ccc4[nH]ncc4c3)sc12,0
